According to the supplement of paper PMC9399229:
Several values for one entry are separate records, joined by “and”; a condition that tells them apart may be missing. Equal values may be shown once. Where a name gives a salt, the structure may show the parent alone. ± gives the standard deviation of the averaged measurements. The full ranking holds about 1,900 compounds; the median of “relative cell viability (CellTiter-Glo), compound alone” is about 1, and the lowest 2% start at about 0.16. The entries come from a sample that favours the lowest values as a whole.

Each molecule was assayed on Hep3B (assay: relative cell viability (CellTiter-Glo), compound alone (fraction); higher = more viable cells (less growth inhibition)). Settings: cabozantinib 0 µM; 4 days.

SMILES	relative cell viability
Cc1ccc(C(=O)c2cc(O)c(O)c([N+](=O)[O-])c2)cc1 [Tolcapone]	1.05 ± 0.076
C=CC(=O)Nc1ccc2ncnc(Nc3cccc(Br)c3)c2c1	1.48 ± 0.24
NC(=S)N/N=C/c1ncccc1N [Triapine]	1.17 ± 0.017
COc1cc(Nc2ncc(F)c(Nc3ccc4c(n3)N(COP(=O)(O)O)C(=O)C(C)(C)O4)n2)cc(OC)c1OC [Fostamatinib (R788)]	0.843 ± 0.025
C/C(=C\c1ccc(C(=O)O)cc1)c1ccc2c(c1)C(C)(C)CCC2(C)C [TTNPB (Arotinoid Acid)]	1.11 ± 0.1
CO[C@H]1C[C@@H]2CC[C@@H](C)[C@@](O)(O2)C(=O)C(=O)N2CCCC[C@H]2C(=O)O[C@H]([C@H](C)C[C@@H]2CC[C@@H](OP(C)(C)=O)[C@H](OC)C2)CC(=O)[C@H](C)/C=C(\C)[C@@H](O)[C@@H](OC)C(=O)[C@H](C)C[C@H](C)/C=C/C=C/C=C/1C [Ridaforolimus (Deforolimus, MK-8669)]	1.07 ± 0.074
CC(C)(C)C(=O)Nc1ccc2c(c1)C(=O)C(=O)c1ccccc1-2	0.0728 ± 0.012
CC(=O)Nc1ccccc1 [Acetanilide]	1.17 ± 0.044
CC1=CC(=O)c2ccccc2C1=O [Menadione]	0.9362 ± 0.0074
NC(=O)CCCSc1nc(N)nc(-c2c(Cl)cc3c4c(cccc24)COC3)n1	0.19 ± 0.026
Cc1[nH]c2ccccc2c1CCNCc1ccc(/C=C/C(=O)NO)cc1 [Panobinostat (LBH589)]	0.12 ± 0.019
Cc1[nH]c2ccccc2c1CCNC(=O)c1cccs1	1.19 ± 0.067
O=C(/C=C/c1cccc(S(=O)(=O)Nc2ccccc2)c1)NO [Belinostat (PXD101)]	0.216 ± 0.019
Cn1cc(-c2ccncc2)c(-c2ccc(OCc3ccc4ccccc4n3)cc2)n1	1.13 ± 0.025
COc1cc(Br)c(Nc2nc(-c3c(C)nc4ncccn34)cs2)c(Br)c1	0.601 and 0.575
O=C(Nc1cc(C(F)(F)F)cc(C(F)(F)F)c1)c1cc(Cl)ccc1O	0.0996 ± 0.0025
CC(ONC(=O)c1cc(C(F)(F)F)cc(C(F)(F)F)c1)C(=O)Nc1ccc(Cl)cc1 (configuration not stated)	1.02 ± 0.094
O=C(Nc1ccccc1)c1ccccc1O [Salicylanilide]	1.147 ± 0.0051
CN1CCN(Cc2ccc(-c3cnc4[nH]cc(-c5ccc6[nH]ccc6c5)c4c3)cc2)CC1	0.791 ± 0.033
CCNC(=O)c1noc(-c2cc(C(C)C)c(O)cc2O)c1-c1ccc(CN2CCOCC2)cc1	0.176 ± 0.04
CCNC(=O)c1[nH]nc(-c2cc(Cl)c(O)cc2O)c1-c1ccc(OC)cc1	0.348 ± 0.025
CCNC(=O)c1noc(-c2cc(Cl)c(O)cc2O)c1-c1ccc(OC)cc1	0.15572 ± 2.3e-05
COc1ccc2cccc(CCNC(C)=O)c2c1 [Agomelatine]	1.1 ± 0.097
CC(=O)Nc1ccc(NC(=S)NC(=O)c2ccc(C(C)(C)C)cc2)cc1 [Tenovin-1]	0.269 ± 0.0096
CC1(C)CC[C@]2(NC(=O)C(C)(F)F)CC[C@]3(C)[C@H](C(=O)C=C4[C@@]5(C)C=C(C#N)C(=O)C(C)(C)[C@@H]5CC[C@]43C)[C@@H]2C1 [Omaveloxolone (RTA-408)]	0.206 ± 0.0087
COc1cc(N2CCN(C)CC2)ccc1Nc1nccc(-c2cn(C)c3cnccc23)n1	1.05 ± 0.027

SMILES	relative cell viability
CC(=O)N1CCN(CCOc2ccc(C3CCN(C4=Nn5c(nnc5C(F)(F)F)CC4)CC3)cc2)CC1	1.3 ± 0.037
CNc1cc(-c2cccc(Cl)c2Cl)nc(N)n1	1.1 ± 0.021
Cc1[nH]nc2ccc(-c3cncc(OC[C@@H](N)Cc4ccccc4)c3)cc12	0.123 ± 0.0016
Cn1nc(C(C)(C)C)cc1C(=O)N[C@@H](Cc1cccc(Cl)c1)C(=O)NCC#N [Cathepsin Inhibitor 1]	1.151 ± 0.011
O=C(NCc1ccc(Oc2ccccc2)cc1)c1nc(-c2cc(Br)c(O)c(Br)c2)no1	1.13 ± 0.022
Cn1cc(CNCC2CCN(c3ncc(C(=O)NO)cn3)CC2)c2ccccc21	0.163 ± 0.029
O=C(NC1CC1)c1cc(-c2cccs2)on1 [Isoxazole 9 (ISX-9)]	1.13 ± 0.015
O=C(O)C(S)=Cc1c[nH]c2ccc(F)cc12	1.27 ± 0.013
Cc1cc(C)c(CNC(=O)c2cc(-c3ccc(N4CCN(C)CC4)nc3)cc3c2c(C)cn3C(C)C)c(=O)[nH]1	1.078 ± 0.0077
O=C(/C=C/c1ccc(O)cc1)c1ccc(O)cc1O [Isoliquiritigenin]	0.904 ± 0.33
O=c1[nH]c(=O)n(C2CC(O)C(CO)O2)cc1Br (configuration not stated) [Bromodeoxyuridine (BrdU)]	1.04 ± 0.082
CN(C)Cc1ccc(S(=O)(=O)n2ccc(/C=C/C(=O)NO)c2)cc1 [Resminostat]	0.781 ± 0.029
CCCCc1nc2cc(/C=C/C(=O)NO)ccc2n1CCN(CC)CC [Pracinostat (SB939)]	0.155 ± 0.046
Cc1ccc(S(=O)(=O)c2ccc([N+](=O)[O-])o2)cc1	0.2656 ± 0.0026
O=[N+]([O-])c1cn2c(n1)OC[C@@H](OCc1ccc(OC(F)(F)F)cc1)C2	1.05 ± 0.064
COC(=O)CC[C@H](NC(=O)[C@H](CC(=O)OC)NC(=O)OCc1ccccc1)C(=O)N[C@H](C(=O)N[C@@H](CC(=O)OC)C(=O)CF)C(C)C	1.25 ± 0.12
CC(C)(Cc1ccc2ccccc2c1)NC[C@@H](O)COc1cccc(Cl)c1C#N	1.09 ± 0.051
O=C(NCC1(c2nc(-c3ccccc3)cs2)CCOCC1)c1cccc(-c2noc(C(F)(F)F)n2)c1	1.1 ± 0.12
O=C(Nc1cccc(Cl)c1)c1ccccn1	0.9222 ± 0.0036
Clc1ccc(NN=C(c2ccccc2)c2ccccn2)nc1	0.0829 ± 0.0081
COc1ccc(CCc2nc3cc(-c4c(C)noc4C)ccc3n2C[C@H](C)N2CCOCC2)cc1Cl	0.925 ± 0.092
CNC(=O)[C@H](Cc1c[nH]c2ccccc12)NC(=O)[C@@H](CC(=O)NO)CC(C)C [Ilomastat (GM6001, Galardin)]	1.05 ± 0.021
Cc1ccc(NC(=O)c2ccc(CN3CC[C@H](N(C)C)C3)c(C(F)(F)F)c2)cc1Nc1nccc(-c2cncnc2)n1 [Bafetinib (INNO-406)]	1.13 ± 0.047
CCCN1CCCC[C@H]1C(=O)Nc1c(C)cccc1C [Ropivacaine HCl]	1.02 ± 0.075
CC[C@@H](C)Nc1cc(C(=O)N[C@H]2C[C@H]3CC[C@@H](C2)N3c2ccc(C(=O)C3CC3)cn2)c(C)cc1C(N)=O	0.213 ± 0.014
O=C(O)Cn1nnc(-c2cc(N3CCC(Oc4cc(F)ccc4Br)CC3)no2)n1	1.05 ± 0.024

SMILES	relative cell viability
CC(C)(C)c1cc(/C=C(\C#N)C(N)=S)cc(C(C)(C)C)c1O [Tyrphostin AG 879]	1.04 ± 0.053
FC(F)(F)Oc1ccc2nc(-c3ccc(OCCOCCOc4ccc(-c5nc6ccc(OC(F)(F)F)cc6[nH]5)nc4)cn3)[nH]c2c1	0.708 ± 0.0018
OCc1c[nH]c2ccccc12 [Indole-3-carbinol]	1.007 ± 0.0087
O=C(/C=C/c1ccc(CN(CCO)CCc2c[nH]c3ccccc23)cc1)NO [LAQ824 (Dacinostat)]	0.124 ± 0.015
O=C(O)CCCc1c[nH]c2ccccc12 [3-Indolebutyric acid (IBA)]	1.11 ± 0.1
COc1cc(C(=O)N2CCC(N3CCN(C)CC3)CC2)ccc1Nc1ncc2c(n1)N(C)c1ccccc1C(=O)N2C	1.02 ± 0.019
Cc1cc(F)c(Nc2ncnc3cc(OCc4ccccc4)ccc23)cc1O	1.17 ± 0.027
CC(C)C[C@H](NC(=O)[C@H](Cc1ccccc1)NC(=O)c1cnccn1)B(O)O [Bortezomib (PS-341)]	0.329 ± 0.066
CC(C)C[C@H](NC(=O)[C@H](CCc1ccccc1)NC(=O)CN1CCOCC1)C(=O)N[C@@H](Cc1ccccc1)C(=O)N[C@@H](CC(C)C)C(=O)[C@@]1(C)CO1 [Carfilzomib (PR-171)]	0.193 ± 0.016
CC(NC(=O)C(Cc1ccccc1)NC(=O)OCc1ccccc1)C(=O)CF (configuration not stated)	0.951 ± 0.043
COc1ccc(C[C@H](NC(=O)[C@H](C)NC(=O)CN2CCOCC2)C(=O)N[C@@H](Cc2ccccc2)C(=O)[C@@]2(C)CO2)cc1	0.1525 ± 0.00028
COC(=O)[C@H](Cc1ccccc1)NC(=O)[C@@H](N)CC(=O)O [Aspartame]	1.09 ± 0.15
COC[C@H](NC(=O)c1cnc(C)s1)C(=O)N[C@@H](COC)C(=O)N[C@@H](Cc1ccccc1)C(=O)[C@@]1(C)CO1 [Oprozomib (ONX 0912)]	0.123 ± 0.005
CC(C)N(C[C@H]1O[C@@H](n2cnc3c(N)ncnc32)[C@H](O)[C@@H]1O)[C@H]1C[C@@H](CCc2nc3cc(C(C)(C)C)ccc3[nH]2)C1	1.12 ± 0.029
C[C@H]1O[C@@H](O[C@H]2[C@@H](O)C[C@H](O[C@H]3[C@@H](O)C[C@H](O[C@H]4CC[C@@]5(C)[C@H](CC[C@@H]6[C@@H]5C[C@@H](O)[C@]5(C)[C@@H](C7=CC(=O)OC7)CC[C@]65O)C4)O[C@@H]3C)O[C@@H]2C)C[C@H](O)[C@@H]1O [Digoxin]	0.0999 ± 0.0026
C[C@H]1Oc2cc(cnc2N)-c2c(nn(C)c2C#N)CN(C)C(=O)c2ccc(F)cc21	1.12 ± 0.049
Cn1cc(C2=C(c3cn(CCCSC(=N)N)c4ccccc34)C(=O)NC2=O)c2ccccc21 [Ro 31-8220 Mesylate]	1.05 ± 0.1
C/C(=N\NC(=O)c1cccc(S(=O)(=O)N2CCOCC2)c1)c1cc(Cl)ccc1O	1.08 ± 0.014
COc1ccc(S(=O)(=O)N(C(C)=O)c2ccccc2/C=C/c2cc[n+]([O-])cc2)cc1	0.855 ± 0.05
NC[C@@](O)(c1ccc(Cl)cc1)c1ccc(-c2cn[nH]c2)cc1	0.23 ± 0.029
COc1c(C)cnc(Cn2cnc3c(Cl)nc(N)nc32)c1C	0.19 ± 0.017
O=C(Cc1cccc(OC(F)(F)F)c1)Nc1ccc(CCCCc2nnc(NC(=O)Cc3ccccn3)s2)nn1	1.04 ± 0.35
O=C1NC(=O)C(c2cnc3ccccn23)=C1c1cn2c3c(cc(F)cc13)CN(C(=O)N1CCCCC1)CC2	1.28 ± 0.1
COc1ccccc1S(=O)(=O)Nc1ccc2c(c1)CN(C)C(=O)N2	0.881 ± 0.091
Cc1ncc(CCCN(C)C)cc1Nc1ncc2c(n1)-c1ccc(C(F)(F)F)cc1NC(=S)C2	0.81 ± 0.023
